In the supplement of paper PMC6992640:
Counter-ions that a name gives are not always drawn. ± gives the standard deviation of the averaged measurements.

Columns and labels:
Assay in all cases: cell viability (% of vehicle); higher = less cytotoxic
Conditions in all cases: 10 µM; 72 h
HCI01 = test system: HCI01 (cells of a triple-negative basal-like breast cancer xenograft)
HCI03 = test system: HCI03 (cells of an ER-positive luminal breast cancer xenograft)
HCI09 = test system: HCI09 (cells of a triple-negative luminal androgen receptor type breast cancer xenograft)
HCI11 = test system: HCI11 (cells of an ER-positive luminal breast cancer xenograft)
HCI13 = test system: HCI13 (cells of an ER-positive luminal breast cancer xenograft)
HCI16 = test system: HCI16 (cells of a triple-negative basal-like breast cancer xenograft)
UCD52 = test system: UCD52 (cells of a triple-negative basal-like breast cancer xenograft)
WHIM2 = test system: WHIM2 (cells of a triple-negative basal-like breast cancer xenograft)
WHIM30 = test system: WHIM30 (cells of a triple-negative basal-like breast cancer xenograft)
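Note: PDX cells carrying CMV promoter-driven luciferase, viability read as total photon flux per second by IVIS imaging following D-luciferin, vehicle control 0.1% DMSO.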

SMILES	cell viability (HCI01)	cell viability (HCI03)	cell viability (HCI09)	cell viability (HCI11)	cell viability (HCI13)	cell viability (HCI16)	cell viability (UCD52)	cell viability (WHIM2)	cell viability (WHIM30)
CC(=O)OC1(C(C)=O)CCC2C3CCC4=CC(=O)CCC4=C3C(c3ccc(N(C)C)cc3)CC21C (stereo not given) [Ulipristal acetate]	97.9 ± 26	116	82.5 ± 9	78.9	92.8 ± 17	117	93.4 ± 5.8	105 ± 2.1	111 ± 18
CC(C)C(N)C(=O)OCCOCn1cnc2c(=O)nc(N)[nH]c21.Cl (stereo not given) [Valaciclovir HCl]	71.5 ± 40	128	94.3 ± 3	88.8	94.7 ± 8.2	106	91.8 ± 12	102 ± 19	169 ± 13
O=C(O)C1=COC(OC2OC(CO)C(O)C(O)C2O)C2C(CO)=CCC12 (stereo not given) [Geniposidic acid]	99.5 ± 9.7	150	93.7 ± 17	95.6	107 ± 12	110	99.8 ± 10	94.3 ± 6	143.2 ± 0.61
Cc1ccc(Cl)c(Nc2ccccc2C(=O)[O-])c1Cl.[Na+] [Meclofenamate Sodium]	111 ± 10	158	100 ± 5.1	103	122 ± 5	121	92.1 ± 4.6	97.8 ± 9.9	144 ± 2.2
Cc1cccc(C)c1OCC(=O)NC(Cc1ccccc1)C(O)CC(Cc1ccccc1)NC(=O)C(C(C)C)N1CCCNC1=O (stereo not given) [Lopinavir]	83 ± 1.7	102	57.3 ± 20	88.4	93.7 ± 6.3	116	48 ± 4	73.6 ± 13	96.4 ± 16
COc1ccc(C2Sc3ccccc3N(CCN(C)C)C(=O)C2OC(C)=O)cc1.Cl (stereo not given) [Diltiazem HCl]	81.5 ± 45	123	85.4 ± 4	88.9	95.5 ± 7.5	108	72.3 ± 5.6	93 ± 22	131 ± 15
CN1CCN(c2cc3c(cc2F)c(=O)c(C(=O)O)cn3-c2ccc(F)cc2)CC1 [Difloxacin HCl]	60.2 ± 1	84.7	53.6 ± 2	190	115 ± 8.6	94.8	116 ± 9.9	71.6 ± 21	130 ± 23
CC1c2cccc(O)c2C(O)=C2C(=O)C3(O)C(O)=C(C(N)=O)C(=O)C(N(C)C)C3C(O)C21.Cl (stereo not given) [Doxycycline HCl]	91.6 ± 4.1	106	90.6 ± 17	83.7	84 ± 14	104	89.9 ± 2.7	118 ± 14	98.7 ± 9.1
CS(=O)(=O)c1ccc(C(O)C(CF)NC(=O)C(Cl)Cl)cc1 (stereo not given) [Florfenicol]	118 ± 25	118	89.5 ± 2.1	101	114 ± 8.4	116	102 ± 2.6	87.4 ± 18	99.1 ± 6.9
COc1ccc(Cl)cc1C(=O)NCCc1ccc(S(=O)(=O)NC(=O)NC2CCCCC2)cc1 [Glibenclamide]	103 ± 13	151	93.7 ± 16	93.2	108.2 ± 0.86	110	119 ± 3.5	134.7 ± 0.95	–
C[N+]1(C)C2CCC1CC(OC(=O)C(O)c1ccccc1)C2.[Br-] (stereo not given) [Homatropine Methylbromide]	96.2 ± 1.2	97.6	89.8 ± 18	85.9	105 ± 5	114	104 ± 1.8	112 ± 8	50.8 ± 2.7
NC(=O)NO [Hydroxyurea]	62.8 ± 36	111	89.2 ± 7.3	90	113 ± 11	110	78.7 ± 4.1	96.5 ± 31	125 ± 3.9
O=C1C(CCC(O)c2ccc(F)cc2)C(c2ccc(O)cc2)N1c1ccc(F)cc1 (stereo not given) [Ezetimibe]	109 ± 6.1	102	86.6 ± 20	92.5	121 ± 3.4	97.3	81.4 ± 3.2	96 ± 5.4	100 ± 5.3
CCCCC(=O)OC1CCC2C3CCc4cc(O)ccc4C3CCC12C (stereo not given) [Estradiol valerate]	157 ± 47	122	98.1 ± 4.8	91.3	182 ± 36	137	90.6 ± 7.6	88.9 ± 8.9	134 ± 9.2
